Most compounds without a hit are left out; they make up all but 3.6% or so of the library.
CRFBP-R2 block – blocks CRF-induced signaling of the CRF-BP/CRF-R2 complex; HEK293 CRF-R2/CRF-BP, CRF-induced calcium fluorescence; inhibition, % at 11.8 µM; 0.59% of 350,000 active; AID 588475;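 active means inhibition of the ligand-induced calcium signal above about 50% at the single tested concentration, limit read from the data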
NadD inh – blocks S. aureus nicotinate mononucleotide adenylyltransferase; inhibition, % at 20 µM; 0.78% of 360,000 active; purified NadD enzyme, colorimetric absorbance read-out; AID 602399; in the data active means inhibition above about 26%
Myeloid diff MLP – compounds promoting myeloid differentiation; calls only at 10 µM; ER-HoxA9 myeloid progenitors, lysozyme-GFP differentiation, flow cytometry; 1% of 360,000 active;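 active means normalized GFP-positive differentiation at or above the plate's own cutoff, the solvent-only control mean plus 3 SD; inconclusive means no clear call, values can overlap the other calls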;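 further: cells exposed to compound for four days before flow analysis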
NRP1-CendR mod – NRP-1/CendR interaction modulation; O14786; FAM-RPARPAR peptide binding to NRP-1, fluorescence polarization; inhibition, % at 25 µM; 0.85% of 360,000 active;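 active means inhibition or corrected inhibition above about 18%, plus a signal ratio from 0.5 to 1.5, limit read from the data, passing the limit was not always enough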
Target sequence (O14786 whole entry, looked up): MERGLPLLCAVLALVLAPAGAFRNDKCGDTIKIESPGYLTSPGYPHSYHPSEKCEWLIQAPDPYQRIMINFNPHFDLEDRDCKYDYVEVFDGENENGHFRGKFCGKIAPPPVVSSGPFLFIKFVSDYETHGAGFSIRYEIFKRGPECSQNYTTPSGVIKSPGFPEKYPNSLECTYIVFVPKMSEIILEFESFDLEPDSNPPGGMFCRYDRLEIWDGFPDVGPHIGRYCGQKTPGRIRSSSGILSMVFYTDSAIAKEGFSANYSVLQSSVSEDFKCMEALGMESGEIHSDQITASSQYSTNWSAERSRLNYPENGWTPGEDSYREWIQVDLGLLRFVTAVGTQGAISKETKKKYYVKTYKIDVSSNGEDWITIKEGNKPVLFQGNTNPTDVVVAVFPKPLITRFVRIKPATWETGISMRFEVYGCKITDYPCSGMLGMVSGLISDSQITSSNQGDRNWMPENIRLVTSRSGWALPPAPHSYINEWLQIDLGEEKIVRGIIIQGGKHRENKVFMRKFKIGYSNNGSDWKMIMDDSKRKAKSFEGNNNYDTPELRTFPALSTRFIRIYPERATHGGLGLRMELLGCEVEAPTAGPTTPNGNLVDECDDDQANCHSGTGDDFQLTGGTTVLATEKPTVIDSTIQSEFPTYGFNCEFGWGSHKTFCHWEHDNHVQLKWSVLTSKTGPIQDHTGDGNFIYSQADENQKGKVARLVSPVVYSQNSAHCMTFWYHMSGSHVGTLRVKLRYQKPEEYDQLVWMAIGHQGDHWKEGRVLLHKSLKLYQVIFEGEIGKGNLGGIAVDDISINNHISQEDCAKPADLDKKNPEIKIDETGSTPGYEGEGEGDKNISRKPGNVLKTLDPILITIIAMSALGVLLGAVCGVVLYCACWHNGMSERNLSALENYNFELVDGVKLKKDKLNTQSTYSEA
FAS-TE inh – FAS thioesterase (human) inhibition; recombinant FAS-TE, OMFH fluorogenic substrate, fluorescence endpoint; inhibition, % at 15 µM; 0.67% of 360,000 active; AID 602261;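 active means compounds whose normalised, plate-corrected inhibition of enzyme fluorescence in the single-dose primary screen is 50% or more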;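 further: 0% = DMSO with enzyme and 100% = substrate without enzyme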
FAS-TE inh conf – FAS thioesterase (human) inhibition, confirmation; recombinant FAS-TE, OMFH fluorogenic substrate, fluorescence; 45% of 2,300 active; shares compounds with FAS-TE inh; inhibition, % at 15 µM; AID 624325;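 active means compounds inhibiting the enzyme by at least 50% at 15 µM in any one of the replicates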;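 further: 0% = enzyme with DMSO only and 100% = wells lacking enzyme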
The depositor's hits bear a star; i = inactive; ? = inconclusive; . = no result given.

SMILES | CRFBP-R2 block | NadD inh | Myeloid diff MLP | NRP1-CendR mod | FAS-TE inh | FAS-TE inh conf
COCCn1c(SCc2cccc([N+](=O)[O-])c2)nc2ccccc2c1=O | 15.4 | -2.3 | i | 3.5 | 51.4* | 11.6
CCN1C(=O)[C@H]2[C@@H](c3ccc(-c4ccc(OC)cc4)c(OC)c3)N3CCCC[C@@]3(C(=O)OC)[C@H]2C1=O | -12.2 | 6.2 | i | 15.4 | 69.7* | 22.3
CCCCn1c(=NC(C)=O)c(C#N)cc2c(=O)n3cccc(C)c3nc21 | -5.8 | 4.3 | i | -14.3 | 50.3* | 31.6
O=[N+]([O-])c1ccc(-c2nc(NCC3CCCO3)c3ccccc3n2)cc1 (stereo not drawn) | -19.3 | -6.0 | i | -7.7 | 60.3* | 16.2
CN(Cc1nc2ccccc2c(=O)[nH]1)C(=O)c1cc(-c2ccc(Br)cc2)nc2ccccc12 | -0.3 | 11.5 | i | -0.8 | 0.9 | .
COc1ccc2oc(=O)c(C(=O)OCc3ccccc3)cc2c1 | -10.6 | -3.8 | i | 3.3 | 9.0 | .
O=C(Nc1cccc(CNCCc2c[nH]c3ccccc23)c1)c1ccccc1Cl | 1.8 | -1.5 | i | 13.6 | -1.9 | .
CN1CCC(C)(C(=O)Nc2ccc3c(c2)OCCO3)C1 (stereo not drawn) | . | -0.9 | i | 6.4 | -7.5 | .
CN(C(=O)Nc1ccc(Cl)cc1Cl)[C@H]1c2cc(Br)ccc2OC[C@H]1CO | -5.7 | -7.7 | i | -8.0 | 50.2* | 49.7*
Cc1sc(NC(=O)C2=COCCO2)nc1-c1ccc(Cl)cc1 | -3.6 | -3.0 | i | 6.1 | 2.5 | .
Cn1c(-c2ccccc2)cnc1NCc1cccc([N+](=O)[O-])c1 | -4.0 | -7.3 | i | -9.2 | 70.9* | 67.2*
Cc1cc([N+](=O)[O-])nn1CC(=O)N/N=C/c1ccccc1Br | -15.9 | 3.0 | i | 4.1 | 62.8* | 68.5*
N#Cc1cccnc1N1CCN(C(C(=O)NC2CCCC2)c2ccco2)CC1 (stereo not drawn) | . | . | i | 1.3 | . | .
CC(C)C[C@@H](COCc1cccc(C(F)(F)F)c1)N1CCN(C(=O)c2ccc(C(F)(F)F)cc2)CCC1=O | . | 5.1 | i | 1.0 | 25.4 | .
O=C(CSc1nc2ccccc2c2c1CCCC2)N1CCOCC1 | -7.9 | 0.4 | . | 2.3 | 3.9 | .
COc1ccc(-c2csc(NC(=O)c3ccccc3NS(=O)(=O)c3ccc(F)c(F)c3)n2)cc1 | 84.3* | 6.2 | i | -24.3 | 58.1* | 19.0
O=C(CCCOc1ccc(Cl)cc1Cl)NCCc1ccccn1 | -7.1 | -1.6 | i | -3.3 | -1.6 | .
COC(=O)C1=C(C(=O)OC)[C@@H]2N(Cc3ccccc3)c3ccccc3[C@@]23C[C@@H](C(=O)OC)N(C(=O)CC(C)C)C3=N1 | 0.7 | 6.7 | i | 14.7 | 77.0* | 27.6
Cc1ccccc1C(=O)Nc1nc2c(C)csc2c(=O)s1 | 9.2 | -3.5 | i | 1.3 | 51.0* | 26.9
COC(=O)N1C(=O)[C@](c2ccc(OC)cc2)(C(C)C)N1C(=O)OC | -2.7 | -3.8 | i | 1.1 | 71.7* | 82.4*
COc1ccccc1Nc1nc2cc(C)ccc2cc1C#N | -8.2 | -0.4 | i | 1.7 | -4.1 | .
O=C1CC(/C=C/c2ccccc2)(C(=O)NC2CCCC2)N1c1ccc(S(=O)(=O)N2CCCC2)cc1 (stereo not drawn) | 0.9 | 14.2 | i | -2.1 | 74.7* | 8.7
O=c1c2ccccc2oc2cc(C#CC3(O)CCCCC3)ccc12 | -10.2 | -2.3 | i | -10.0 | 54.9* | 36.2
COc1ccc(-c2csc3nc(-c4ccccc4OC)oc(=O)c23)cc1 | -10.8 | 0.9 | i | -1.9 | 62.8* | 42.3
O=S(=O)(Nc1ccc2c(c1)OCCO2)c1ccc2oc3ccccc3c2c1 | -23.6 | 4.5 | i | -4.3 | 62.2* | 47.3*
SMILES | CRFBP-R2 block | NadD inh | Myeloid diff MLP | NRP1-CendR mod | FAS-TE inh | FAS-TE inh conf
CC[C@]12c3[nH]c4cc(-c5ccco5)ccc4c3CCN1C(=O)[C@@H](CC(=O)NCCCN(C)C)C[C@@H]2C(=O)N1CCN(C(=O)c2ccco2)CC1 | -2.9 | -10.4 | i | -15.2 | -5.5 | .
CC1=C(C(=O)N(C(C)C)C(C)C)CC(CC(=O)NC2CCCC2)C(=O)N1CCC1=CCCCC1 (stereo not drawn) | . | -7.9 | i | 7.2 | -13.9 | .
O=C(c1cccc(C(F)(F)F)c1)N1CCC(=O)N(C(CO)Cc2ccccc2)CC1 (stereo not drawn) | -5.9 | -1.3 | i | 7.1 | -14.6 | .
COc1ccc(NC(=O)Nc2ccc3c(c2)C(=O)N([C@H](C)CO)C[C@H](C)[C@@H](CN(C)C(=O)Nc2ccc(OC)cc2)O3)cc1 | -6.6 | 7.5 | i | -3.3 | -5.4 | .
CN(C)S(=O)(=O)c1ccc(SCC(=O)Nc2ccc3c(c2)OCCO3)nc1 | 11.2 | 3.0 | i | 0.4 | 3.1 | .
Cc1ccc2nc3n(c(=O)c2c1)-c1cc2ccccc2cc1C(=O)NC3Cc1ccccc1 (stereo not drawn) | 1.1 | 22.7 | i | -5.8 | 90.9* | 2.0
CCNS(=O)(=O)c1ccc(CCC(=O)NCc2ccc3c(c2)OCO3)cc1 | 9.4 | -4.2 | i | 11.8 | -5.9 | .
CC1Cc2[nH]c(=S)[nH]c(=O)c2C(c2ccc(F)cc2)O1 (stereo not drawn) | . | 0.1 | i | -14.6 | -11.6 | .
O=C(O)CCn1cc(/C=N/O)c(-c2cccc([N+](=O)[O-])c2)n1 | 10.9 | -1.5 | i | 9.6 | -2.1 | .
CC(CC(=O)NCCc1ccc(Cl)cc1)S(=O)(=O)c1ccc2c(c1)NC(=O)CO2 (stereo not drawn) | -8.2 | -1.4 | i | -0.9 | -1.1 | .
CCOC(=O)[C@@H]1[C@H]2COc3ccccc3[C@H]2N2C(=O)N(c3cccc(Cl)c3)C(=O)[C@@]12C | -11.6 | 2.0 | i | 5.2 | 19.3 | .
O=C(C(=O)N1CCN(C(=O)c2ccco2)CC1)c1cc2ccccc2o1 | . | . | i | 14.8 | . | .
O=C(c1cc(COc2cccc(C(F)(F)F)c2)on1)N1C[C@@H]2CCC[C@H]1C2 | 12.6 | 1.3 | i | 3.7 | 56.2* | 24.5*
COc1cccc(C2c3c(C)nn(-c4ccc([N+](=O)[O-])cc4)c3N=C3C(=O)Nc4ccccc4N32)c1 (stereo not drawn) | -2.8 | 18.5 | i | -23.7 | 71.8* | -0.9
CCCCN1CC(=O)N2[C@H](c3ccc(Cl)cc3)[C@@H]3C(=O)N(CC)C(=O)[C@@H]3[C@]2(C)C1=O | -4.8 | -1.5 | i | -3.5 | -5.1 | .
Cc1ccc(-c2ccc(C(=O)Nc3ccccc3)o2)c2ccccc12 | 0.9 | 9.8 | i | -5.6 | 23.8 | .
Cc1cn([C@H]2C[C@H](O)[C@@H](CNC(=O)CNC(=O)CN)O2)c(=O)[nH]c1=O | 10.5 | 2.7 | i | 2.4 | -6.9 | .
CC(=O)Nc1cccc(-c2ccnc3c2CC(C)(C(=O)Nc2ccc(Cl)c(C(F)(F)F)c2)O3)c1 (stereo not drawn) | . | 8.1 | i | -0.3 | 28.7 | .
COc1ccc(-c2nnc(SCC(=O)Nc3ncc(C(F)(F)F)cc3Cl)n2CC(C)C)cc1 | 34.0 | 2.7 | i | -16.0 | 79.2* | 80.7*
CC(C)(C)SCCNC(=O)c1ccc(Cl)c([N+](=O)[O-])c1 | 4.7 | -6.4 | i | -5.6 | 53.1* | 68.3*
